Measured values published in ChEMBL document CHEMBL3988442, “University of Dundee, Small-Polar-MMV Screening Library” (2021).
Hit rate of the full screen: of about 48,000 compounds, about 13,000 (27%) showed an effect of 50% or more. Some of the results follow.

system: Wolbachia pipientis; experiment: Anti-Wolbachia Cell-Based Screen; type: functional; parameters: scale not given: in the data most compounds retested in dose-response had high values; conditions: 5 µM

Structure (SMILES) | Percent Effect [%]
Cc1nc2c(NC(CC(C)(C)C)c3cccnc3)ncnc2o1 (stereo unspecified) | -3.479
CCOc1ccc(Cl)c(C(=O)N2CCN(c3cnccn3)CC2)n1 | 0.9998
CN(C[C@@H]1CCC[C@@H]2CN(c3ncccn3)C[C@@H]21)C1CC1.O=C(O)C(F)(F)F | 9.93
COCc1ccc(C(=O)N2CCN(CC(C)O)CC2)cc1 (stereo unspecified) | 108.5
OC1CN(Cc2ccccc2)CCN(c2ccncc2)C1 (stereo unspecified) | 12.72
CCCn1[nH]cc/c1=N\C(=O)CN1CCC[C@H]1CO | 0.9827
Cc1ccc(-c2nc(CN3CCOC(Cn4cncn4)C3)cs2)o1 (stereo unspecified) | 11.16
O=C(NC[C@H]1OC[C@@H]2CCN(Cc3ccco3)C[C@@H]21)c1ccnnc1.O=C(O)C(F)(F)F | 121
FC(F)(F)c1c[nH]c(C2CCN(c3ncccn3)CC2)n1 | -5.698
Cc1csc(CN(CC2CCCO2)C(=O)c2ccc(C)nc2C)n1 (stereo unspecified) | -5.335
Cc1ccccc1N1CC2(CCCCN2CC2CC2)CC1=O.O=C(O)C(F)(F)F (stereo unspecified) | 0.424
CCN(CC)Cc1nnc2sc(-c3cc(C(C)C)[nH]n3)nn12 | 118.1
CNc1cncc(C2CCCN2C(=O)c2ccc3nc(C)[nH]c3c2)n1 (stereo unspecified) | 94.32
CCN1CCC2(CC1)CC(NC(=O)N(C)C)c1cc(C)ccc12.O=C(O)C(F)(F)F (stereo unspecified) | -13.82
Cc1nc(C)n(CC2CCCN(CCC(=O)Nc3cc(C)on3)C2)n1 (stereo unspecified) | 101.8
COCc1ccccc1CNc1cc(N2CCCC2CO)ncn1 (stereo unspecified) | 1.416
O=C(Nc1cccc(OCc2cccc(F)c2)c1)C1COCCO1 (stereo unspecified) | -8.331
CC(C)c1nnc(NC(=O)N2CCN(C)CC2c2ccccc2)s1 (stereo unspecified) | 2.354
Cc1ccc(NC(=O)c2ccc(N3CCCCC3)nn2)c(Cl)c1 | -6.125
CSc1ccc(CNC2(c3ccc(F)cc3)CCOCC2)cc1 | -10.48
COC1CCCN(C(=O)NCc2ccc(C(=O)N(C)C(C)C)cc2)C1 (stereo unspecified) | -8.588
Cc1cc(C)c2nc(CN3C[C@H](CCO)[C@@H](N)C3)cc(O)c2c1 | -3.113
O=C(CCc1ccccc1F)N1CCC(Nc2cccnn2)CC1 | 101.4
O=C(c1cscn1)N1CCC2(CC1)CCN(S(=O)(=O)c1ccccc1)C2 | -2.013

Structure (SMILES) | Percent Effect [%]
Cc1ccc2c(c1)c(CNC(C)Cn1ccnc1)nn2C (stereo unspecified) | 4.186
CC(C)c1nc(CN(C)C2CCN(CCn3cc(C#N)cn3)C2)no1 (stereo unspecified) | 72.8
COCCn1nc(C(=O)N2CCOCC2C)ccc1=O (stereo unspecified) | 3.322
CNC(=O)CCc1cc(C2CCN(c3cnccn3)CC2)nc(C)n1 | 127.7
Cc1cc(C2NC(=O)CN2Cc2ccc(Br)cc2)cc(C)c1O (stereo unspecified) | 98.83
Cn1c(CCNc2nccnc2C#N)nc2ccc(F)cc21 | -0.9847
Cc1cnn(CCNCC(O)COc2cccc(C(F)(F)F)c2)c1 (stereo unspecified) | -5.996
CCn1cnnc1CNC(=O)N1CCC(C(=O)NC)CC1 | -5.598
CC(C)C(=O)NC1COC2(CCN(C(=O)c3cccnc3)CC2)C1 (stereo unspecified) | 16.59
CC(C)c1nccn1CCCNC(=O)c1ccc(-c2cnn(C)c2)nc1 | 3.735
CC(C)NC(=O)CCN1CCC(C(=O)c2cc(F)ccc2F)CC1 | -38.81
CN1[C@H]2CC[C@@H]1CN(C(=O)CCc1csc(N)n1)CC2 | 2.348
CN1CC(c2ccccc2)CC12CCN(C(=O)c1cccnc1)CC2 (stereo unspecified) | -3.135
O=C(c1ccccc1)C1CCN(Cc2cc3c(cc2O)CCC3)CC1 | -3.001
Cc1nnsc1CN1C[C@@H]2CC[C@H](C1)N(Cc1c(C)noc1C)C2=O | 10.64
O=C(CCC1CCN(C(=O)c2cnco2)CC1)NCc1cccc(Cl)c1 | 11.71
CC(NC(=O)N(C)Cc1ccc(Cl)s1)c1ccccn1 (stereo unspecified) | 6.324
Cc1nc(NC(=O)COCC2CC2)ccc1Br | -7.033
CCc1ccc(CCNc2ncnc3c2CCN(C(=O)C2CC2)C3)cc1 | -23.9
CN1N=C(C(=O)N2CCCC(CCc3c(F)cccc3F)C2)CCC1=O (stereo unspecified) | 7.677
Cc1occc1C(=O)N1Cc2nccn2CC(CN(C)C)C1.O=C(O)C(F)(F)F (stereo unspecified) | 7.658
O=C(NCC1CCN(Cc2ccsc2)CC1)NC1CC1 | 4.525
COCc1cc(NCc2ccccc2OC)ncn1 | -8.883
COCC(=O)NCCn1ccc2c(OC)cccc21 | -0.7831

Structure (SMILES) | Percent Effect [%]
CCCc1nnc(N2CCN(c3ccccc3Cl)CC2)o1 | 94.38
CCCNC(=O)c1ccc(S(=O)(=O)NCC2(O)CCCNC2)cc1 (stereo unspecified) | -4.599
Cc1cccc(C)c1NCc1noc(C2CC2)n1 | -19.13
O=C(CCOc1ccccc1F)N1CCCC1Cn1cccn1 (stereo unspecified) | 123.4
CCc1nnsc1C(=O)N1CCCC(COc2ccc(F)cc2)C1 (stereo unspecified) | -1.511
CC1CCCN(C(=O)CCc2cccnc2)C1 (stereo unspecified) | -4.583
Cc1ccccc1C1CN(c2cnn(C)c(=O)c2Cl)CCO1 (stereo unspecified) | 91.27
Cc1cnn(CC2CCCN2c2ncnc3sccc23)c1 (stereo unspecified) | -4.98
CC1(C)CN(CC(F)(F)F)CCN1CC(=O)NC1CC1 | -2.584
N#Cc1cccnc1N1CCCN(C(=O)CCn2cncn2)CC1 | 103.6
CN(C)c1cc(C(=O)N2CCCCC2Cn2cccn2)ccn1 (stereo unspecified) | 105
COc1ncccc1C(=O)N(C)Cc1nc(-c2ccccn2)no1 | 0.08907
N#Cc1ccc(CN2CCCC(Cn3cncn3)C2)c(F)c1 (stereo unspecified) | 10.83
Cn1ccc(NC(=O)CN2C[C@H]3CC[C@@H]2CN(S(C)(=O)=O)C3)n1 | 4.015
CCS(=O)(=O)c1ccc(NCc2csc(C(C)C)n2)cc1 | 5.353
CNc1nc(C)cc(NC2CCCN(C3Cc4ccccc4C3)C2)n1 (stereo unspecified) | 43.21
Cc1csc(CN(C)CCCOc2cccc(C#N)c2)n1 | 1.685
Cc1cc(CNC(=O)c2ccc(F)c(COCC3CC3)c2)no1 | 7.35
CS(=O)(=O)N1CC2(CCN(CC3CCCCC3)CC2)Cc2ccccc21 | 144
O=C(OCc1ccccc1)c1cccc(NC(=O)C2COCCO2)c1 (stereo unspecified) | -10.37
CC(C)CNC(=O)N1CCC2(CC1)OC(C(N)=O)Cn1ccnc12.O=C(O)C(F)(F)F (stereo unspecified) | 99.99
COc1ccc(CN2CCCC2Cn2nc(C)nc2C)cc1F (stereo unspecified) | -0.5946
CCNC(=O)Cc1ccc(-c2cccc3c2CCNC3)cc1 | 110.7
CN(C)S(=O)(=O)N1CCC(Oc2ccc(C#N)cn2)CC1 | -10.68

Structure (SMILES) | Percent Effect [%]
Cc1ccc(NC(=O)c2cc(S(=O)(=O)N3CCCCC3)c[nH]2)cc1F | 1.173
CCN1CCN(S(=O)(=O)c2cc(Cl)c(Cl)cc2C)CC1 | 4.693
COCc1nc(C(=O)N2CCN(Cc3ccsc3)CC2)cs1 | -16.22
Cc1cnn(CC2CN(CC(=O)N3CCc4ccccc43)CCO2)c1 (stereo unspecified) | -2.09
Cc1csc(CN2CCn3c(COc4cccnc4)cnc3C2C)n1.O=C(O)C(F)(F)F.O=C(O)C(F)(F)F (stereo unspecified) | 106.1
O=C(O)C(F)(F)F.O=C(O)C(F)(F)F.c1cncc(COCc2nnc3n2CCN(Cc2cccs2)C3)c1 | -10.65
Cc1nc(CNC(C)c2ccc(S(=O)(=O)N(C)C)cc2)no1 (stereo unspecified) | -3.104
CSc1ccccc1CN1CCn2nc(CNC(C)=O)cc2C1 | -10.31
Cc1cnc2n(c1=O)C(CC(=O)NCc1ccc(F)cc1)CS2 (stereo unspecified) | 120.7
CC(=O)N1CCC(c2c(CN(C)C)cnc3cc(C)nn23)CC1 | 74.12
FC(F)(F)c1cc(C2CCCN(Cc3cccnc3)C2)n[nH]1 (stereo unspecified) | 5.486
CCn1c(CC2CCN(C(=O)C3CC(C(C)C)=NO3)CC2)nn(C)c1=O (stereo unspecified) | 5.338
Cc1cccnc1CNc1cc(N2CCCC2CO)ncn1 (stereo unspecified) | -0.7119
Cc1cc(C(=O)NC(C)CC(=O)c2cccs2)n(C)n1 (stereo unspecified) | 104.4
Cc1nn(C)c2nc(N3CCN(Cc4nccn4C)CC3)sc12 | 103.8
O=C(c1cnns1)N1CCN(c2ccc(F)cc2Cl)CC1 | -2.521
Cc1cccc(NC(=O)N2CCC3(CCC(C(=O)N(C)C)O3)CC2)c1 (stereo unspecified) | 100.6
CCN1C(=O)C(c2ccccc2)CC12CCN(CCO)CC2.O=C(O)C(F)(F)F (stereo unspecified) | -6.556
CCCc1nn(C2CCCN(C(C)C)C2=O)c(=O)o1 (stereo unspecified) | -1.45
CC(C)c1noc(C2CCCN2S(=O)(=O)N2CCCCCC2)n1 (stereo unspecified) | 33.89
CC(C)C1=NOC2(CCN(S(C)(=O)=O)CC2)C1 | 106.9
CN1CC(=O)N(C2CCC2)Cc2c(NC3CCNCC3)ncnc21 | 107.9
CS(=O)(=O)NC[C@]12COC[C@H]1CN(C(=O)Cc1ccccc1F)C2 | 6.41
CN(C(=O)COCc1ccccc1)C1CCN(CC2CCOC2)CC1 (stereo unspecified) | -14.42

Structure (SMILES) | Percent Effect [%]
COc1ccc(NC(=O)CCC(C)C)c(N2CCN(C(C)=O)CC2)n1 | -1.669
O=C(CCSc1ccc(F)cc1)N1CCN(c2cnccn2)CC1 | -10.65
Cc1ccsc1C(Cc1ccccc1)NC(=O)CSCC(N)=O (stereo unspecified) | -6.461
Cc1cccc(CC(=O)NS(=O)(=O)c2ccc(F)c(F)c2)c1 | -13.3
COc1cc(C(=O)NCCc2ccc(Cl)cc2)on1 | -4.303
Cc1ncccc1NC(=O)[C@@H]1C[C@@H]2CCN(Cc3cccs3)C[C@H]2O1.O=C(O)C(F)(F)F.O=C(O)C(F)(F)F | -1.319
Cc1nc(N2CCOCC2)sc1C(=O)NCC(C)(C)N1CCCCC1 | 59.39
Cc1ccsc1CN(Cc1ncccc1C(=O)O)C1CC1 | -1.02
Cc1nnc(NCC2(c3ccc(Cl)cc3Cl)CCOCC2)c(C#N)c1C | 25.06
Cc1ccc(NC(=O)CSCc2cccnc2)nc1 | 4.357
CN(Cc1ccncc1)C(=O)NCc1nnc2n1CCCCC2 | 124.1
CC(C)Cc1cn(C2CCN(C(C)CCn3cccn3)CC2)nn1 (stereo unspecified) | 2.161
Cc1ccc(S(=O)(=O)N2CCN(Cc3ccncc3)CC2)c(Cl)c1 | 109.7
CC(C)n1cnnc1CN(C)C(=O)C1CCCN(C2CCN(C)CC2)C1 (stereo unspecified) | 110.4
CC1(C)CNC(=O)c2nc(CCCN3CCCC3)[nH]c2C1 | -5.112
CN1CCN([C@@H]2CN(C(=O)c3ccsc3)[C@@H]3CCCO[C@H]23)CC1 | -4.041
CC(C)(C)CC(=O)N1CSCC1C(=O)NC1=NCCS1 (stereo unspecified) | 6.289
O=C(NCCc1ccn(-c2ccc(F)cc2)n1)C1CCCOC1 (stereo unspecified) | -15.61
O=C(Nc1ccc(-c2ccn[nH]2)cc1)C1CCCN(Cc2ccoc2)C1 (stereo unspecified) | 1.932
CCOCCN1CCN(c2ncccc2C#N)CC1CC (stereo unspecified) | 98.03
